# From article PMC7862700, “An all-to-all approach to the identification of sequence-specific readers for epigenetic DNA modifications on cytosine”
# Columns and labels:
# Experiment in all cases: DAPPL (digital affinity profiling via proximity ligation, sequencing); 10 mM Tris-HCl pH 7.5, 50 mM NaCl, 1 mM DTT, 4% glycerol, room temperature, 30 min; GST-TFs on glutathione beads, 16-mer random dsDNA library, 0.1% formaldehyde crosslink after washing; high values mean tight binding
# FEV = molecular target: T1, FEV (Homo sapiens, UniProt Q99581 1-238); conditions: protein: recombinant; tags: N-terminal GST; dsDNA, one strand shown
# T1 sequence: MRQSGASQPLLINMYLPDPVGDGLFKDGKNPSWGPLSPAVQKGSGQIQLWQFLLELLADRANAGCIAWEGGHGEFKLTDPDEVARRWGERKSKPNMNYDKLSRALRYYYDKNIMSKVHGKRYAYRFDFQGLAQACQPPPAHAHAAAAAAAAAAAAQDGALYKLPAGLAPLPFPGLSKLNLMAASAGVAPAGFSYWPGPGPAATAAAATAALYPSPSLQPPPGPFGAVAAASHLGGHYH
# Summary of the method: (§1)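 Beads coated with glutathione captured GST-fused human transcription factors that had been expressed in yeast, and the factors were then given DNA barcodes and pooled with a tag-only sample. The pools were incubated with 200 nmole of a random double-stranded 16-mer DNA library in Tris/NaCl/DTT/glycerol buffer for 30 min at room temperature, washed, crosslinked with 0.1% formaldehyde and proximity-ligated with BsaI/T4 ligase at 37 °C for 1 h. PCR amplification and Illumina NextSeq500 sequencing came last. Binding signal is each hexamer's read frequency for a factor divided by its frequency for the tag-only sample.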
# ETV5 = ETV5 (Homo sapiens, UniProt P41161 1-510); conditions: protein: recombinant; tags: N-terminal GST; dsDNA, one strand shown
# Summary of the method: as §1
# HSF1 = HSF1 (Homo sapiens, UniProt Q00613 1-529); conditions: protein: recombinant; tags: N-terminal GST; chain copies: 3; dsDNA, one strand shown
# Summary of the method: as §1
# SPIC = molecular target: T2, SPIC (Homo sapiens, UniProt Q8N5J4 1-248); conditions: protein: recombinant; tags: N-terminal GST; dsDNA, one strand shown
# T2 sequence: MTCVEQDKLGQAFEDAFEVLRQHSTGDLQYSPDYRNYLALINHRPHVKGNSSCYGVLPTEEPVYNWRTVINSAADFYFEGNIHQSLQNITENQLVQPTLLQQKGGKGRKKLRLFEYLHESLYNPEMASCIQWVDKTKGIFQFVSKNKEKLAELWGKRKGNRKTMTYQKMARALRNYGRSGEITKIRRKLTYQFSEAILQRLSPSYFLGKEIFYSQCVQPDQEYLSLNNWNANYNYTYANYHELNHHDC
# Summary of the method: as §1
# ELF4 = ELF4 (Homo sapiens, UniProt Q99607 1-663); conditions: protein: recombinant; tags: N-terminal GST; dsDNA, one strand shown
# Summary of the method: as §1
# ELK4 = molecular target: T3, ELK4 (Homo sapiens, UniProt P28324-2 1-405); conditions: protein: recombinant; tags: N-terminal GST; dsDNA, one strand shown
# T3 sequence: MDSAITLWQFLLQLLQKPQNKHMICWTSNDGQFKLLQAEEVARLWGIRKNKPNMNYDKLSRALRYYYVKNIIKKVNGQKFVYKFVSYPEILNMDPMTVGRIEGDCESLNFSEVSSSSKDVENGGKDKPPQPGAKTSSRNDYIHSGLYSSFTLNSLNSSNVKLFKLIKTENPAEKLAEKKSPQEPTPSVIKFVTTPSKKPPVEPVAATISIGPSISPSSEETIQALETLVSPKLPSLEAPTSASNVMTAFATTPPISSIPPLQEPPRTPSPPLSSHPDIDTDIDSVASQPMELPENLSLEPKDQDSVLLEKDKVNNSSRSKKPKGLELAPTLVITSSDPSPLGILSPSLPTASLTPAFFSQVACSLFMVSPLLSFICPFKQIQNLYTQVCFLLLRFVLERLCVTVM
# Summary of the method: as §1
# ETV2 = molecular target: T4, ETV2 (Homo sapiens, UniProt O00321 1-342); conditions: protein: recombinant; tags: N-terminal GST; dsDNA, one strand shown
# T4 sequence: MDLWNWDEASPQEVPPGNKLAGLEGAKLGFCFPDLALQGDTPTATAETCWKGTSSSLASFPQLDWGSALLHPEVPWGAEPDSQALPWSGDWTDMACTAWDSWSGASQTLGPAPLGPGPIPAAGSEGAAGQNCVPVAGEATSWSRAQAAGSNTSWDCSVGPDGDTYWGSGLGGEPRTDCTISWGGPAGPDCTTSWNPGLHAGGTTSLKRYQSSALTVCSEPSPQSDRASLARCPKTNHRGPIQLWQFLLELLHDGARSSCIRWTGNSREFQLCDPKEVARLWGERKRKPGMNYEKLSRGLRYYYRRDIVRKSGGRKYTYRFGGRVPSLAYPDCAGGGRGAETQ
# Summary of the method: as §1
# ELF3 = molecular target: T5, ELF3 (Homo sapiens, UniProt P78545 1-371); conditions: protein: recombinant; tags: N-terminal GST; dsDNA, one strand shown
# T5 sequence: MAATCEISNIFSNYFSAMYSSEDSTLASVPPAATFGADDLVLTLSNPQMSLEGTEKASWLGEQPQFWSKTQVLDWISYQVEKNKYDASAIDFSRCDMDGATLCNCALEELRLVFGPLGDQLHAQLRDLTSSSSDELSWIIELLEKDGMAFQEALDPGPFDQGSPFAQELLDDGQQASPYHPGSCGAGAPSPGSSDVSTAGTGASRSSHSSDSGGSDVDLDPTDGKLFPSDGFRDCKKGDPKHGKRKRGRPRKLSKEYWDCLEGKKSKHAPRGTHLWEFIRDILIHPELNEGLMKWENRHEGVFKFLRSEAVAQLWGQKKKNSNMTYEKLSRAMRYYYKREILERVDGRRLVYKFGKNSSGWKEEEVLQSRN
# Summary of the method: as §1
# CRX = CRX (Homo sapiens, UniProt O43186 1-299); conditions: protein: recombinant; tags: N-terminal GST; dsDNA, one strand shown
# Summary of the method: as §1
# ETV1 = ETV1 (Homo sapiens, UniProt P50549 1-477); conditions: protein: recombinant; tags: N-terminal GST; dsDNA, one strand shown
# Summary of the method: as §1
# HSF1, sequence (Q00613 whole entry): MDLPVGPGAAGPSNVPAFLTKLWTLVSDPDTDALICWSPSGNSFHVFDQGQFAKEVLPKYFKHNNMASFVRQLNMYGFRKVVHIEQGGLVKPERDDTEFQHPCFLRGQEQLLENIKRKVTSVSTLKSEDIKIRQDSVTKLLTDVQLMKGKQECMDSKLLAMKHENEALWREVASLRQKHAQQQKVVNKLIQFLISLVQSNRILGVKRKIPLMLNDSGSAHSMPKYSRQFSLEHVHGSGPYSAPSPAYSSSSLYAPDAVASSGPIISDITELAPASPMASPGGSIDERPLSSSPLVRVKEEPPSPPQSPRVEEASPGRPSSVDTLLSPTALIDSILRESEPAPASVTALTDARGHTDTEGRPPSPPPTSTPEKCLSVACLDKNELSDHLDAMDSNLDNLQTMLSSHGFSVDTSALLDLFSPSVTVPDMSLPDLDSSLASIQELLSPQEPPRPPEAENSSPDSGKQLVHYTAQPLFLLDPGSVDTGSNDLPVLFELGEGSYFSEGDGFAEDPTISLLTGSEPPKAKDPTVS
# ELF4, sequence (Q99607 whole entry): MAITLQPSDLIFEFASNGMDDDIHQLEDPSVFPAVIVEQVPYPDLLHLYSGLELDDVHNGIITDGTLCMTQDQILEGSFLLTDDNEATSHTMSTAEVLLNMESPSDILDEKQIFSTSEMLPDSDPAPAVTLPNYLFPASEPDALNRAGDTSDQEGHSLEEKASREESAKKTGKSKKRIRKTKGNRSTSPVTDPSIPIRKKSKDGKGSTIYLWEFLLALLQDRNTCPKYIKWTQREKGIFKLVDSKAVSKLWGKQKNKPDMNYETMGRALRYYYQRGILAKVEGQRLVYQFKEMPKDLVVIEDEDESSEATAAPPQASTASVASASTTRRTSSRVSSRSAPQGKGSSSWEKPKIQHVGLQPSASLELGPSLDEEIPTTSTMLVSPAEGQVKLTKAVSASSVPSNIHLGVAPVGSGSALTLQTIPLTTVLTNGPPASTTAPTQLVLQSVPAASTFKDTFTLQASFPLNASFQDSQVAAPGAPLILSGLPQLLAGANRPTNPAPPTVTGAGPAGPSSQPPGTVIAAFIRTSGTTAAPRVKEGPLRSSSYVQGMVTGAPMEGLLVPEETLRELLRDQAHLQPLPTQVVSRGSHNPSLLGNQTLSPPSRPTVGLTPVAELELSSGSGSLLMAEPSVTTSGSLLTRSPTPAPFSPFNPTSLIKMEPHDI
# CRX, sequence (O43186 whole entry): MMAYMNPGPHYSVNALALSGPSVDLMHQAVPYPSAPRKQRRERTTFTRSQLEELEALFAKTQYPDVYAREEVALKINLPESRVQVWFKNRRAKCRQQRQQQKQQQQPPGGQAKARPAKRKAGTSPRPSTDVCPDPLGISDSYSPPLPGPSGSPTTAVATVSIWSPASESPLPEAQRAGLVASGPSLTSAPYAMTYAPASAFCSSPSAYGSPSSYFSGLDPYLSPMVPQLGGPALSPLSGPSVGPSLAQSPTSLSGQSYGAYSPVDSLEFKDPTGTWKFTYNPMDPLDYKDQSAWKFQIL
# ETV1, sequence (P50549 whole entry): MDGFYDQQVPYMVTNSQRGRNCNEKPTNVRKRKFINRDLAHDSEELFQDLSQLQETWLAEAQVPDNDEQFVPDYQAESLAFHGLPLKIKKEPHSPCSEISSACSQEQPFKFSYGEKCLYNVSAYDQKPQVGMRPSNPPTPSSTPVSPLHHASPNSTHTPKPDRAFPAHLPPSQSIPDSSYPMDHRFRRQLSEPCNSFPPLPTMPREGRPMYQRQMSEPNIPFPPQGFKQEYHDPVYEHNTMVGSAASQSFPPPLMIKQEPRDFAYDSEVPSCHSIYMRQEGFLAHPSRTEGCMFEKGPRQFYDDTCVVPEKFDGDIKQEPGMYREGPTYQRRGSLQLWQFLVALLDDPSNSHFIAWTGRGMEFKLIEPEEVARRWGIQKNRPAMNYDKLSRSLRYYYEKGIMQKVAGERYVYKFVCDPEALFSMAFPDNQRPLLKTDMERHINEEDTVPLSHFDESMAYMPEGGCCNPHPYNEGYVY
# ETV5, sequence (P41161 whole entry): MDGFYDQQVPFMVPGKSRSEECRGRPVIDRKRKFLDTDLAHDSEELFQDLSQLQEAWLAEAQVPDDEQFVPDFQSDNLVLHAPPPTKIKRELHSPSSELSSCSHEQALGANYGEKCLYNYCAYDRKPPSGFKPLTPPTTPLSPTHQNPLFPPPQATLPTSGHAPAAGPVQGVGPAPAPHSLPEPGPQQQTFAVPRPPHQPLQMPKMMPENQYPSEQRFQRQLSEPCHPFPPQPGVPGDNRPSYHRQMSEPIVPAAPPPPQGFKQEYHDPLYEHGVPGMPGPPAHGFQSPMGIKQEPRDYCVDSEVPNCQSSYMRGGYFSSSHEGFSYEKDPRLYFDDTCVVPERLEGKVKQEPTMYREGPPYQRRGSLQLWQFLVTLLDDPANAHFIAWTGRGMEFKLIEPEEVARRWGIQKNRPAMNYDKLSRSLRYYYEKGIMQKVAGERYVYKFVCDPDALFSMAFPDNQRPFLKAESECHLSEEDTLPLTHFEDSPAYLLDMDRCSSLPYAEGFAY
sequence,measurement,setting,value
CTGAAT,binding signal,FEV,"1.32 fold enrichment (6-mer frequency, TF over GST control)"
same,binding signal,ETV5,"1.29 fold enrichment (6-mer frequency, TF over GST control)"
same,binding signal,HSF1,"1.37 fold enrichment (6-mer frequency, TF over GST control)"
same,binding signal,SPIC,"1.29 fold enrichment (6-mer frequency, TF over GST control)"
same,binding signal,ELF4,"1.29 fold enrichment (6-mer frequency, TF over GST control)"
same,binding signal,ELK4,"1.31 fold enrichment (6-mer frequency, TF over GST control)"
same,binding signal,ETV2,"1.5 fold enrichment (6-mer frequency, TF over GST control)"
same,binding signal,ELF3,"1.15 fold enrichment (6-mer frequency, TF over GST control)"
same,binding signal,CRX,"1.34 fold enrichment (6-mer frequency, TF over GST control)"
same,binding signal,ETV1,"1.36 fold enrichment (6-mer frequency, TF over GST control)"
